Assay results reported in PubChem BioAssay (NCI).
This is part of a sample that, as a whole, favours compounds with a hit. Of some 83,000 tested, about 20% had one in any assay.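 The endpoint reported here, percent growth, reads 100 for growth as untreated, 0 for no net growth and -100 for all cells dead.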 Activity calls are given as the source filed them. How the source made its calls: active means growth percent below 10; inactive means the rest.

Each compound was assayed on NCI-H23 lung (assay: NCI-60 one-dose screen, 48 h (100 = growth as untreated, 0 = no growth, -100 = all killed)). Details: 10 µM unless noted.

SMILES | growth
O=C(c1ccccc1)c1c(/C=C/c2ccccc2)nc2ccccc2c1/C=C/c1ccc(Br)cc1 | 94.5% (inactive)
O=C(COc1ccc(/C=C2\Oc3ccccc3C2=O)cc1)Nc1nc2c(s1)CCCC2 | 45.1% (inactive)
Cc1ccc(Cl)c(NS(=O)(=O)c2ccc(-c3cnc(C4CC4)o3)cc2)c1 | 36.2% (inactive)
Cc1ccc2nc(C)c(-c3nnc(SCc4ccc(C#N)cc4)o3)n2c1 | 85.3% (inactive)
CC1=C(SCCC(=O)OC(C[Se]C2=C(C)C(=O)c3ccccc3C2=O)C(=O)NCCCCCC(=O)OCc2ccccc2)C(=O)c2ccccc2C1=O (configuration not stated) | 15.2% (inactive)
NNC(=O)c1nc(N)n(-c2ccc(S(N)(=O)=O)cc2)n1 | 97.2% (inactive)
Cn1c(=O)c2[nH]c(NN)nc2n(C)c1=O | 107% (inactive)
O=C(/C=C/c1cccc(O)c1)c1cccc(-n2cc(-c3ccc4ccccc4c3)[nH]c2=O)c1 | 28.2% (inactive)
O=C(/C=C/c1ccco1)c1ccc(Nc2nc(Nc3ccc(F)cc3)nc(Nc3ccc(Cl)cc3)n2)cc1 | 59.5% (inactive)
O=C1OC(c2nc3ccccc3s2)=C/C1=C\c1ccc(O)cc1 | 98.9% (inactive)
COc1ccc(-c2c(N)n[nH]c2-c2ccc(Cl)cc2O)cc1OC | 83.2% (inactive)
O=C(Nc1cccc(Cl)c1)c1cc(N=Nc2ccc([N+](=O)[O-])cc2Cl)ccc1O | 63% (inactive)
CCN(CC)CCN1C(=O)c2c(c(C)c3c(oc4cc(O)ccc43)c2C)C1=O | 92.7% (inactive)
CNC(=O)c1cc(Oc2ccc3nc(Nc4ccc(Cl)c(C(F)(F)F)c4)ccc3c2)ccn1 | 72.5% (inactive)
CCCc1cc2c(=O)c(C(=O)OC)c[nH]c2cc1N(CC)CC | 102% (inactive)
COc1cc(/C=N/NC(=O)Cn2c(C(C)C)nc3ccccc32)ccc1O | 94.9% (inactive)
COc1ccc(C(=O)COc2ccc(/C=C3\Oc4ccccc4C3=O)cc2)cc1 | 92.9% (inactive)
CCN(CCNc1ccc(C)c2sc3ccccc3c(=O)c12)CC(C)(C)O | 86.7% (inactive)
O=C(CSc1nnc(-c2ccc(NC(=O)c3cccnc3)cc2)o1)N[C@@H](Cc1ccc(O)cc1)C(=O)O | 108% (inactive)
CN(C)c1ccc(/C=C/C(=O)c2cccc(Nc3nc(Nc4ccccc4)nc(Nc4ccccc4)n3)c2)cc1 | 82.7% (inactive)
N#C/C(=C\c1ccc(-c2ccccc2F)o1)c1nc(-c2ccco2)cs1 | 85.5% (inactive)
Cc1ccc(C(=O)CSc2nc(-c3ccc(Br)cc3)c(C#N)c(=O)[nH]2)cc1 | 92.6% (inactive)
COc1ccc(-c2nc3sccn3c2-c2cc(-c3cc(OC)c(OC)c(OC)c3)on2)cc1 | 88.6% (inactive)
c1ccc(-c2nc([P+](c3ccccc3)(c3ccccc3)c3ccccc3)c(N3CCOCC3)o2)cc1 | 2.61% (active)

Each compound was assayed on NCI-H226 lung in the same assay as above. Details: 10 µM unless noted.

SMILES | growth
CC(C)CCC[C@@H](C)[C@H]1CC[C@H]2[C@@H](Nc3ccc(O)cc3)CCC[C@]12C | 105% (inactive)
O=C(Nc1ccccc1)Nc1cccc(Oc2nnc(Cl)c3ccccc23)c1 | 8.66% (active)
CCCCNC(=O)Oc1ccc2c(=O)c3sc4c(=O)c5ccccc5c(=O)c4c3c(=O)c2c1 | -89% (active)
COc1nc(N(C)O)nc(N(C)O)n1 | 49.3% (inactive)
N=c1sc(Cc2ccc(Cl)cc2)cn1CC(=O)c1ccc(F)cc1 | 83% (inactive)
Cc1ccc(-c2cc(-c3ccccc3C)[nH]c(=O)c2C#N)s1 | 93.1% (inactive)
O=C1/C(=C\c2c[nH]c3ccccc23)c2ccccc2N1c1c(Cl)cccc1Cl | 14.7% (inactive)
COc1ccc(C2C(c3nn[nH]n3)=C(N)Oc3c2ccc2ccccc32)cc1 (configuration not stated) | 82.4% (inactive)
CCCCCCCOc1c(OC)cc(C2CC(=O)Nc3c2c(C)nn3-c2nc3ccccc3[nH]2)cc1OC (configuration not stated) | -38.7% (active)
Cc1c(C(=O)OC(=NC2CCCCC2)NC2CCCCC2)sc2c1c(=O)nc1c(C#N)n[nH]n12 | 131% (inactive)
C[n+]1cccc(CC(=O)NO)c1 | 89.3% (inactive)
c1c[nH]c(CNC2CCCCC2)c1 | 102% (inactive)
N#C/C(=C\c1ccc(Br)cc1)n1nnc2cc(F)c(F)cc21 | 37.3% (inactive)
CC1(C)CC[C@]2(C(=O)N3CCOCC3)CC[C@]3(C)C(=CC[C@@H]4[C@@]5(C)CC[C@H](OC(=O)c6cccnc6)C(C)(C)[C@@H]5CC[C@]43C)[C@@H]2C1 | 50.1% (inactive)
O=C(c1ccccc1)c1c(/C=C/c2ccccc2)nc2ccccc2c1/C=C/c1ccc(Br)cc1 | 95.1% (inactive)
O=C(COc1ccc(/C=C2\Oc3ccccc3C2=O)cc1)Nc1nc2c(s1)CCCC2 | 84.3% (inactive)
Cc1ccc(Cl)c(NS(=O)(=O)c2ccc(-c3cnc(C4CC4)o3)cc2)c1 | 33.8% (inactive)
Cc1ccc2nc(C)c(-c3nnc(SCc4ccc(C#N)cc4)o3)n2c1 | 93.5% (inactive)
CC1=C(SCCC(=O)OC(C[Se]C2=C(C)C(=O)c3ccccc3C2=O)C(=O)NCCCCCC(=O)OCc2ccccc2)C(=O)c2ccccc2C1=O (configuration not stated) | 93.4% (inactive)

SMILES | growth
NNC(=O)c1nc(N)n(-c2ccc(S(N)(=O)=O)cc2)n1 | 98.7% (inactive)
Cn1c(=O)c2[nH]c(NN)nc2n(C)c1=O | 106% (inactive)
O=C(/C=C/c1cccc(O)c1)c1cccc(-n2cc(-c3ccc4ccccc4c3)[nH]c2=O)c1 | 88.9% (inactive)
O=C(/C=C/c1ccco1)c1ccc(Nc2nc(Nc3ccc(F)cc3)nc(Nc3ccc(Cl)cc3)n2)cc1 | 86% (inactive)
O=C1OC(c2nc3ccccc3s2)=C/C1=C\c1ccc(O)cc1 | 99.5% (inactive)
COc1ccc(-c2c(N)n[nH]c2-c2ccc(Cl)cc2O)cc1OC | 79.8% (inactive)
O=C(Nc1cccc(Cl)c1)c1cc(N=Nc2ccc([N+](=O)[O-])cc2Cl)ccc1O | 97% (inactive)
CCN(CC)CCN1C(=O)c2c(c(C)c3c(oc4cc(O)ccc43)c2C)C1=O | 29.2% (inactive)
CNC(=O)c1cc(Oc2ccc3nc(Nc4ccc(Cl)c(C(F)(F)F)c4)ccc3c2)ccn1 | 56.9% (inactive)
CCCc1cc2c(=O)c(C(=O)OC)c[nH]c2cc1N(CC)CC | 81.7% (inactive)
COc1cc(/C=N/NC(=O)Cn2c(C(C)C)nc3ccccc32)ccc1O | 93.7% (inactive)
COc1ccc(C(=O)COc2ccc(/C=C3\Oc4ccccc4C3=O)cc2)cc1 | 88% (inactive)
CCN(CCNc1ccc(C)c2sc3ccccc3c(=O)c12)CC(C)(C)O | 96.7% (inactive)
O=C(CSc1nnc(-c2ccc(NC(=O)c3cccnc3)cc2)o1)N[C@@H](Cc1ccc(O)cc1)C(=O)O | 102% (inactive)
CN(C)c1ccc(/C=C/C(=O)c2cccc(Nc3nc(Nc4ccccc4)nc(Nc4ccccc4)n3)c2)cc1 | 94% (inactive)
N#C/C(=C\c1ccc(-c2ccccc2F)o1)c1nc(-c2ccco2)cs1 | 80.9% (inactive)
Cc1ccc(C(=O)CSc2nc(-c3ccc(Br)cc3)c(C#N)c(=O)[nH]2)cc1 | 101% (inactive)
COc1ccc(-c2nc3sccn3c2-c2cc(-c3cc(OC)c(OC)c(OC)c3)on2)cc1 | 116% (inactive)
c1ccc(-c2nc([P+](c3ccccc3)(c3ccccc3)c3ccccc3)c(N3CCOCC3)o2)cc1 | 34.7% (inactive)
